Assay outcomes deposited in PubChem by National Center for Advancing Translational Sciences (NCATS).
HCMV antiviral: human cytomegalovirus inhibition; HFF cells, HCMV-luciferase reporter, 72 h; hits give low values; activity change, negative = inhibition, % at 57.5 µM; 410,000 compounds, 4.5% hits; AID 1259415; in the data active means activity change below about -60%; inconclusive means no clear call, values can overlap the other calls; inactive means above about -39%
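Luciferase read-out from HCMV-luciferase-infected HFFs (MOI 1 PFU/cell) 72 h post infection at 37C; compounds added after 16 h cell attachment; activity normalized between buffer-only basal and Salinomycin (10uM) inhibitor controls.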
Cycloheximide cs: counter-screen for Shiga toxin inhibitors: cycloheximide protein synthesis inhibition; cell reporter, cycloheximide protein synthesis inhibition counterscreen; 300,000 compounds, 12% hits; AID 2314; max response, %; in the data active means max response mostly above about 13%, no sharp cut-off; inactive means mostly below about 14%; further: read at 38.3 µM for the half of the compounds with a filed dose
Shiga inhibitor: inhibitors of Shiga toxin in Vero cells; Vero cells, Shiga toxin protein synthesis inhibition reporter; inhibition, % at 38.7 µM; 290,000 compounds, 9.2% hits; AID 2315; in the data active means inhibition mostly above about 28%, no sharp cut-off; inactive means mostly below about 43%
HCV inhibitor: HCV inhibition. Potency, µM (top dose mostly 41.8 µM), most hits filed as inhibitors. 340,000 compounds, 3.4% hits. Huh7.5.1 HCVcc-Cre infection, luciferase reporter, 44 h
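After 44 h co-culture of compound, cells and HCVcc-Cre (~0.5 moi), substrate is added for 15 min at room temperature and luciferase measured over 15 sec. Cells were seeded at 1,000/well and pre-cultured 4 h.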
Pf growth 96h: P. falciparum growth inhibition at 96 hour, primary screen for plastid delayed-death inhibitors | P. falciparum luciferase reporter growth, 96 h | Potency, µM (series often up to 28.7 µM), most hits filed as inhibitors | 320,000 compounds, 6.9% hits
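Plates of compound plus infected erythrocytes (2% hematocrit, 0.05% parasitemia final) incubate 96 hours, 37 C, 5% CO2. Detection reagent added; reduced luminescence from the parasites' luciferase reporter flags inhibition.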
Pf growth 48h: inhibits P. falciparum growth in the first generation, 48 h | P. falciparum luciferase growth in erythrocytes, 48 h | Potency, µM (series often up to 28.7 µM), usual class: inhibitors | 310,000 compounds, 5.9% hits | AID 504832
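Luciferase-expressing P. falciparum in infected erythrocytes (2% hematocrit, 0.1% parasitemia final) in RPMI 1640/0.5% Albumax were exposed to compound for 48 hours at 37 C, 5% CO2; growth read as luminescence.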
Large screens that a line does not name were inactive. Most compounds without a hit are left out; they make up all but 21% or so of the library. Unless noted, the call rests on the fitted dose curve; in most records, active means well fitted inhibition curve with a large enough effect; inconclusive means small, poorly fitted or top-dose-only effect, or another doubt; inactive means no such curve, though single readings can be large or run the other way.

CC(C)(C)CN1C(N)=NC[C@H]1Cc1ccc(O)cc1	Pf growth 96h 4.7µM, Pf growth 48h inconclusive
CS(=O)(=O)N1N=C(c2ccco2)CC1c1ccc(Cl)cc1 (stereo not drawn)	HCMV antiviral inconclusive, Cycloheximide cs 30
Cc1c(CCC(=O)O)c(=O)oc2cc3occ(-c4ccc(F)cc4)c3cc12	none (no result: Pf growth 96h)
O=C(c1cnccn1)N1CCc2c([nH]c3ccccc23)C1c1cccc(Cl)c1 (stereo not drawn)	Cycloheximide cs 11.6, Shiga inhibitor 27.2, HCV inhibitor inconclusive, Pf growth 96h inconclusive, Pf growth 48h inconclusive
CC(C)c1ccc(CN2CCN(C(=O)CCl)CC2)cc1	HCMV antiviral -69, HCV inhibitor 11µM, Pf growth 96h inconclusive, Pf growth 48h inconclusive
FC(F)(F)c1cccc(NC(=S)N2CCCCCC2)c1	Pf growth 96h inconclusive
COc1cccc(-c2sc3ccccc3c2-c2ccc(OCCN(C)C)cc2)c1	HCV inhibitor 11µM (no result: Cycloheximide cs, Shiga inhibitor, Pf growth 96h, Pf growth 48h)
Cc1ccccc1COC(=O)c1ccc(-c2nnn(Cc3ccccc3F)n2)cc1	none (no result: Cycloheximide cs, Shiga inhibitor, HCV inhibitor, Pf growth 96h, Pf growth 48h)
C/C(=N\Nc1cccc2cccnc12)c1ccc(C)cc1	Cycloheximide cs 31, Shiga inhibitor 93
COc1cc2c3c(cccc3c1)C(=O)N(CCN1CCCC1)C2=O	HCMV antiviral -98 (no result: Cycloheximide cs, Shiga inhibitor, HCV inhibitor, Pf growth 96h, Pf growth 48h)
Cc1ccc(NC(=O)c2cc(C)nc3ccccc23)c(C)c1	Pf growth 48h inconclusive (no result: Shiga inhibitor)
COc1cccc(-n2nnc3c(=O)n(Cc4cccc(C)c4)cnc32)c1	Cycloheximide cs 24, HCV inhibitor inconclusive
C/C=C/C1=CC(=O)C[C@H](c2ccc(OC)c(OC)c2)C1	Pf growth 96h inconclusive, Pf growth 48h inconclusive (no result: Cycloheximide cs, Shiga inhibitor)
CCN(C(=O)CSc1nc2cc(C(=O)O)ccc2c(=O)n1-c1ccccc1F)C1CCS(=O)(=O)C1 (stereo not drawn)	none (no result: Cycloheximide cs, Shiga inhibitor, Pf growth 96h, Pf growth 48h)
CCN(CC(=O)NCc1ccc(F)cc1)C(=O)C(C)Oc1cccc(Cl)c1 (stereo not drawn)	HCV inhibitor inconclusive (no result: Cycloheximide cs, Shiga inhibitor)
CC(=O)Nc1cccc(-c2cc(N3CCN(CCO)CC3)n3nccc3n2)c1	none (no result: Cycloheximide cs, Shiga inhibitor, HCV inhibitor, Pf growth 96h, Pf growth 48h)
CC(C)(C)CN1C(N)=NC[C@@H]1Cc1ccc(O)cc1	Pf growth 96h inconclusive, Pf growth 48h inconclusive
Cc1ccc(NC(=O)c2c(C(F)(F)F)nn(C)c2SCc2ccc(Cl)cc2)cc1C	Cycloheximide cs 22, Shiga inhibitor 46, Pf growth 96h inconclusive, Pf growth 48h inconclusive
S=C(NCCc1ccncc1)Nc1cccc2ccccc12	HCMV antiviral inconclusive
O=C(CSc1nnc(Cn2c(=O)sc3ccccc32)n1CCc1ccccc1)N1CCOCC1	Pf growth 96h inconclusive, Pf growth 48h 9.28µM
CCOC(=O)c1c(C)[nH]c(C(=O)OCc2ccccc2F)c1C	Cycloheximide cs 50, Shiga inhibitor 115, HCV inhibitor inconclusive
O=C(NCC(c1ccc2c(c1)OCO2)N1CCOCC1)c1cccc(Cl)c1 (stereo not drawn)	none (no result: Cycloheximide cs, Shiga inhibitor, HCV inhibitor, Pf growth 96h, Pf growth 48h)
COc1ccc(C2(c3ccc(O)cc3O)CC(c3ccccc3Cl)NC(=S)N2)cc1 (stereo not drawn)	Pf growth 48h 12µM
O=C1/C(=C/c2ccc([N+](=O)[O-])cc2)C=C(c2ccccc2)N1c1ccccc1	Pf growth 96h inconclusive
COc1ccc(N2C(=O)C(CC(=O)Nc3ccc(F)cc3)N(Cc3ccc4c(c3)OCO4)C2=O)cc1 (stereo not drawn)	none (no result: Cycloheximide cs, Shiga inhibitor, HCV inhibitor, Pf growth 96h, Pf growth 48h)
COC(=O)Nc1ccc(S(=O)(=O)N2CCCc3ccccc32)cc1	HCMV antiviral -62, Cycloheximide cs 18, Shiga inhibitor 41, HCV inhibitor 3.2µM, Pf growth 48h inconclusive
O=C(O)c1ccc(N/N=C/C(Br)=C/c2ccccc2)cc1	Cycloheximide cs 25
Cc1cc(C)n(-c2nc3cc(Cl)ccc3nc2N2CCN(c3cccc(C)c3C)CC2)n1	none (no result: Cycloheximide cs, Shiga inhibitor, HCV inhibitor, Pf growth 96h, Pf growth 48h)
Cc1ccc(NC(=S)N(CCCN2CCOCC2)Cc2cccs2)c(C)c1	HCMV antiviral inconclusive, Pf growth 96h 9.3µM, Pf growth 48h inconclusive
Cc1cccc(-n2c(=O)c3c4c(sc3n3c(C)nnc23)CCCC4)c1	none (no result: Cycloheximide cs, Shiga inhibitor, HCV inhibitor, Pf growth 96h, Pf growth 48h)
O=C(N/N=C/C(c1ccccc1)c1ccccc1)c1ccccc1F	Cycloheximide cs 49
O=C(CNC1=NCCC1)c1ccc2c(c1)OCCO2	HCV inhibitor inconclusive, Pf growth 96h inconclusive, Pf growth 48h 6.6µM
